Source: PubChem BioAssay (NCI)
Compounds without any hit were thinned out: in the full panel of roughly 83,000, 20% have a hit.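 Assay: single dose, 48 h. Readout: percent growth (0 = no net growth; negative = cell death). Active: <10.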 Activity calls are given as the source filed them.

How the values were obtained:
Assay in all cases: NCI-60 one-dose screen, 48 h (100 = growth as untreated, 0 = no growth, -100 = all killed)
NCI-H226 lung = conditions: 10 µM unless noted
NCI-H322M lung = conditions: 10 µM unless noted
HOP-62 NSCLC = conditions: 10 µM unless noted
NCI-H460 lung = conditions: 10 µM unless noted
HOP-92 NSCLC = conditions: 10 µM
NCI-H522 lung = conditions: 10 µM unless noted
A549/ATCC NSCLC = conditions: 10 µM unless noted
786-0 renal = conditions: 10 µM unless noted
COLO 205 colon = conditions: 10 µM unless noted

Measured: growth

COc1cc(-c2nc(-c3ccccc3)[nH]c2-c2ccnc(NCCCNS(=O)(=O)c3cccc(F)c3)n2)ccc1Cl
inactive: NCI-H226 lung 42.1% | NCI-H322M lung 87.1% | HOP-62 NSCLC 54% | NCI-H460 lung 28.7% | HOP-92 NSCLC 65.1% | NCI-H522 lung 32.6% | A549/ATCC NSCLC 38% | 786-0 renal 54.9%
active: COLO 205 colon 9.39%

CC(=O)O[C@@H]1C(=O)N(c2cnccn2)[C@H]1c1ccccc1[N+](=O)[O-]
active: NCI-H460 lung -5.1% | HOP-92 NSCLC 9.48% | NCI-H522 lung -45.7%
inactive: NCI-H226 lung 39.3% | NCI-H322M lung 36.6% | HOP-62 NSCLC 41.5% | A549/ATCC NSCLC 14.4% | 786-0 renal 14.7% | COLO 205 colon 20.9%

COc1ccc(-c2nc3ccc(-c4nnc(SCC(=O)Nc5ccc(C(=O)/C=C/c6ccc(Cl)cc6)cc5)o4)cc3[nH]2)cc1
inactive: NCI-H226 lung 94.1% | NCI-H322M lung 100% | HOP-62 NSCLC 99.5% | NCI-H460 lung 104% | HOP-92 NSCLC 95% | NCI-H522 lung 95.3% | A549/ATCC NSCLC 105% | 786-0 renal 99.1% | COLO 205 colon 117%

COc1cc2oc(-c3cccc(NC(=O)c4cc(N)ccc4Cl)c3)cc(=O)c2c(OC)c1OC
inactive: NCI-H226 lung 97.1% | NCI-H322M lung 105% | HOP-62 NSCLC 111% | NCI-H460 lung 104% | HOP-92 NSCLC 51.9% | NCI-H522 lung 101% | A549/ATCC NSCLC 103% | 786-0 renal 85.2% | COLO 205 colon 117%

COc1ccc(-c2nn(-c3ccc(S(C)(=O)=O)cc3)cc2/C=N/O)cc1
inactive: NCI-H226 lung 94.7% | NCI-H322M lung 108% | HOP-62 NSCLC 109% | NCI-H460 lung 102% | HOP-92 NSCLC 98.8% | NCI-H522 lung 100% | A549/ATCC NSCLC 105% | 786-0 renal 105% | COLO 205 colon 119%

CCCC(=O)NC(c1cccnc1)c1cc(C(C)(C)C)c2cccnc2c1O (stereo not drawn)
active: NCI-H460 lung 3.55% | NCI-H522 lung 7.22% | 786-0 renal 2.54%
inactive: NCI-H226 lung 12.7% | NCI-H322M lung 33.6% | HOP-62 NSCLC 25.9% | HOP-92 NSCLC 50.5% | A549/ATCC NSCLC 18.2% | COLO 205 colon 20.3%

Cc1cc(C(NC(=O)CCCCCNc2cccc3c2C(=O)N(C2CCC(=O)NC2=O)C3=O)c2ccc3c(c2)OC(F)(F)O3)c(O)c2ncccc12 (stereo not drawn)
active: HOP-92 NSCLC 4.13%
inactive: NCI-H226 lung 72.8% | NCI-H322M lung 71.1% | HOP-62 NSCLC 51.1% | NCI-H460 lung 14.7% | NCI-H522 lung 72.1% | A549/ATCC NSCLC 66.7% | 786-0 renal 79.2% | COLO 205 colon 111%
